# TWEAK Fn14 block – TWEAK-Fn14 signaling inhibition; actives 2% (n = 360,000); TWEAK-stimulated Fn14 reporter cells, luciferase luminescence, 8 h; inhibition, % at 10 µM; in the data active means inhibition above about 50%
# PAX8 reporter – PAX8 transcriptional activity inhibition; RMG-I TPO-luciferase reporter, SteadyGlo, 24 h; inhibition, % at 12.6 µM; actives 1.2% (n = 360,000); AID 652154;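 active means mean replicate inhibition at least 60% with every replicate also reaching 60%; inconclusive means only one of the two criteria is met; inactive means mean below 60% and not all replicates reaching 60%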;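 further: luciferase light reporting Pax8 driven TPO promoter activity; plate controls were median of neutral control wells for no effect and mitoxantrone controls for full effect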
# LGR2 antag – blocks bursicon-induced cAMP signaling via Drosophila LGR2. HEK293 LGR2, CRE-luciferase, bursicon-stimulated, 4 h. inhibition, % at 9.99 µM. actives 0.35% (n = 380,000). AID 720647;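 active means drop in luminescence signal, shown as inhibition above about 50% in the replicate tests, limit read from the data, passing the limit was not always enough; inconclusive means probably only some replicates passing the limit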;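 further: agonist challenge used bursicon conditioned medium at about half maximal strength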
# TROY NFkB inh – TROY signaling inhibition | Q293 LMP1-TROYcd NF-kB luciferase reporter, 4 h | inhibition, % at 10 µM | actives 0.98% (n = 360,000) | AID 1347056;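 active means compounds whose plate-normalised and pattern-corrected inhibition of the luciferase reporter signal at the single screening dose is 50% or more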
# EWS-Fli inh – inhibitors of EWS/Fli oncoprotein transcriptional activity; A673 NR0B1-luciferase reporter, viability-normalised; inhibition, % at 12.6 µM; actives 0.67% (n = 350,000); AID 651661;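 active means mean inhibition of at least 50% after viability correction, with every replicate also passing that limit; inconclusive means mean reaches 50% but only one of two replicates passes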;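 further: firefly luciferase signal divided by Alamar Blue viability fluorescence both relative to DMSO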
# An asterisk follows results filed as active; ? = inconclusive; / = not tested or not shown. Shown are actives, neighbours in structure and some others; about 2.8% of the full set was active somewhere.
SMILES,TWEAK Fn14 block,PAX8 reporter,LGR2 antag,TROY NFkB inh,EWS-Fli inh
COc1ccccc1CCn1cnc(-c2ccccc2)c1CC(C)C,/,15,52*,/,26
COc1cc(OC)cc(C(=O)NNC(=O)c2ccc3ccccc3n2)c1,37,53,-10,57*,23
Cn1c(-c2ccccc2)cc2onc(-c3ccccc3)c2c1=O,91*,14,94*,73*,81*
Cc1cc(C(=O)Nc2ccc3c(c2)C(=O)N(C)[C@H]2CC[C@@H](CC(=O)NCc4ccc(-c5ccccc5)cc4)O[C@H]2CO3)no1,/,91*,10,/,32
C/C(=N\Nc1cc(C)nc(-c2ccccc2O)n1)c1ccccc1O,55*,-8,3,16,-14
C[C@H](CO)N1C[C@H](C)[C@H](CN(C)Cc2ccc(-c3ccccc3)cc2)Oc2c(NC(=O)Nc3ccc(F)cc3)cccc2C1=O,/,/,19,/,12
COc1ccc2c3c([nH]c2c1)[C@@H](CO)N(C(=O)c1cccnc1)CC31CCN(C(=O)Nc2cccc(F)c2)CC1,/,/,3,/,-5
N/C(=N\OC(=O)c1cccc(Br)c1)c1ccccc1,36,/,?,-47,/
OC[C@@H]1CN(Cc2ccc(-c3ccccc3)cc2)C[C@H](n2cnc3c(NCc4ccc(F)cc4)ncnc32)O1,88*,84*,14,50*,26
CCNC(=O)Nc1ccc2c(c1)C(=O)N(C)[C@@H]1CC[C@@H](CC(=O)N[C@H](C)c3ccccc3)O[C@H]1CO2,/,-18,-8,/,-6
O=C(N/N=C/c1cccc(F)c1)c1c(O)c2c([nH]c1=O)CCCC2,-10,-35,-45,53*,/
CN1c2ccc(-c3ccc(C#N)cc3)cc2[C@@H]2[C@@H](CCN2C(=O)NC2CCCCC2)[C@@H]1CO,/,88*,27,/,1
CC(C)C(=O)Nc1ccc2c(c1)C(=O)N(C)[C@@H]1CC[C@@H](CC(=O)NCC3CC3)O[C@@H]1CO2,/,1,-6,/,1
COc1ccc(NC(=O)N(C)C[C@H]2Oc3ccc(NC(=O)NC4CCCCC4)cc3CC(=O)N([C@@H](C)CO)C[C@@H]2C)cc1,/,-10,7,/,7
O=C(C[C@H]1CC[C@@H]2[C@H](COC[C@@H](O)CN2S(=O)(=O)c2ccccc2)O1)Nc1ccc(-c2ccccc2)cc1,/,19,15,/,19
CC(C)(C)c1ccc(C(=O)Nc2nnc(SCC(=O)NCC3CCCO3)s2)cc1 (configuration not stated),71*,-140,-46,6,/
Cc1ccc2c(c1C)-c1c(ccc(C)c1C)C(=O)C2=O,86*,93*,55*,61*,59*
CCc1n[n+](CC(=O)c2ccccc2)c(N)s1,82*,30,81*,58*,59*
COc1ccc(Cc2nc3ccc(C(=O)NCCc4ccncc4)cc3o2)cc1OC,9,-7,-11,0,-6
COc1ccc(-n2nc3cc(C)c(NC(C)=O)cc3n2)cc1,75*,-135,48,57*,51*
Cc1ccc(S(=O)(=O)N2C[C@@H]3N[C@H](C2)[C@@H]3c2ccc(-c3cccc(C)c3)cc2)cc1,/,-6,7,/,-2
COc1ccc(NC(=O)N(C)C[C@@H]2Oc3ccc(NC(=O)C4CCCCC4)cc3C(=O)N([C@H](C)CO)C[C@H]2C)cc1,/,/,-3,/,-17
CCCNC(=O)Nc1ccc2c(c1)C(=O)N(C)C[C@@H](OC)[C@@H](C)CN(Cc1ccccc1)[C@@H](C)CO2,/,/,-5,/,-10
COc1ccccc1N(C(C)=O)C1=C(Cl)C(=O)c2ccccc2C1=O,24,117*,?,-16,56*
COc1ccc(OCc2n(CC(=O)OC3CC(C)CCC3C(C)C)c3ccccc3[n+]2C)cc1 (configuration not stated),42,99*,23,47,53*
SMILES,TWEAK Fn14 block,PAX8 reporter,LGR2 antag,TROY NFkB inh,EWS-Fli inh
CN1C(=O)c2cc(NC(=O)c3ccc(F)cc3)ccc2OC[C@@H]2O[C@H](CC(=O)N3CCOCC3)CC[C@H]21,/,-6,-4,/,5
O=C(Nc1ccc2c(c1)[C@H]1C[C@H](CC(=O)N3CCCCC3)O[C@@H](CO)[C@H]1O2)C1CCC1,/,-5,-2,/,2
COc1ccc(NC(=O)/C(Cl)=C(/Cl)S(=O)Cc2ccccc2)cn1 (configuration not stated),98*,/,/,63*,/
Cc1onc(-c2ccccc2Cl)c1-c1nc(-c2ccccn2)no1,32,/,/,18,/
Cn1c(-c2ncc(F)cc2F)cc2onc(-c3c(F)cccc3Cl)c2c1=O,-17,-167,-110,-27,-84
Nc1nccc(SCc2ccc(Cl)cc2Cl)n1,57*,-14,3,18,-5
Cc1c(/C(O)=C2\C(=O)C(=O)N(CCCN(C)C)C2c2ccco2)cnn1-c1ccccc1 (configuration not stated),80*,-72,33,80*,2
CCNC(=O)C[C@H]1CC[C@H]2[C@@H](COc3ccc(NC(=O)Nc4ccccc4C)cc3C(=O)N2C)O1,/,1,-5,/,10
NC(=O)c1cccc(-c2ccnc3c2CC(C(=O)NCc2ccco2)O3)c1 (configuration not stated),1,19,3,4,43
O=C(O)c1cccc(COc2ccc3c(c2)CCC3)c1,12,108*,101*,-89,88*
CC(=O)n1c2c(c3ccccc31)OC(N)=C(C#N)C2c1ccc(C(C)C)cc1 (configuration not stated),89*,/,18,79*,-19
COC(=O)c1c(C)[nH]c(C(=O)OCC(=O)N(CC(C)C)c2c(N)n(Cc3ccccc3)c(=O)[nH]c2=O)c1C,-24,-4,-1,2,7
Cc1ccc(SCC(=O)OCC(=O)N(CCC#N)c2ccccc2)cc1C,-4,3,21,8,-1
CCc1ccc(OCC(=O)NC(NC(=S)Nc2ccc(Cl)cc2)C(Cl)(Cl)Cl)cc1 (configuration not stated),72*,82*,27,46,19
O=C(Cc1ccc(Br)cc1)NC1CCCc2ccccc21 (configuration not stated),-20,18,10,-4,7
COC(=O)[C@@H]1C[C@]2(OC(=O)c3ccccc3)C=CC(=O)C[C@@H]2N1C(=O)OCc1ccccc1,51*,57,-1,24,29
COCCNc1nc(NCc2ccccc2OC)c2sccc2n1,5,/,-1,20,14
COc1ccc(C(=O)N/N=C/c2ccc(OC(=O)c3ccccc3)cc2)cc1,-14,15,-10,-10,/
O=C(O)CCc1ccc(-c2cccs2)n1NC(=O)c1ccco1,105*,/,-4,5,/
CCNC(=O)C[C@@H]1CC[C@@H]2[C@H](COC[C@@H](O)CN2C(=O)Nc2cccc(OC)c2)O1,/,/,4,/,/
Cc1[nH]nc2c1C(c1cc(Br)cs1)C(C#N)=C(N)O2 (configuration not stated),61*,10,14,5,19
COc1ccc(S(=O)(=O)Nc2cccc(S(=O)(=O)N3CCCCC3)c2)cc1,-31,8,-9,5,11
COc1cc(/C=N/NC(=O)c2ccc(CN3C(=O)c4cccc5cccc3c45)cc2)cc(OC)c1O,32,98*,6,23,5
COc1ccc(-c2ocnc2C(=O)NCc2nn(-c3ccccc3)nc2C)cc1,50*,32,18,39,22
O=C(C[C@H]1C[C@H]2c3cc(NC(=O)c4cccnc4)ccc3O[C@H]2[C@@H](CO)O1)NCc1cccnc1,/,-8,13,/,-3

# Assay outcomes as filed in PubChem.
